Data: PubChem BioAssay (Tox21)
Records with an inconclusive call do not appear. Entries that show only a call come without a potency. The source made the active and inactive calls. Unless noted, calls follow the shape of the dose curve; as a rule, active = well fitted curve in the direction sought with a large enough effect in the repeat runs; inconclusive = weak or mixed curves; inactive = no such curve, though single readings can be large; an effect the other way counts as inactive or inconclusive.

Experiments:
[1] = qHTS assay to identify small molecule antagonists of the estrogen related receptor (ERR) signaling pathway - cell viability counter screen (AID 1224818); also: potency is read from the fitted curve at half-maximal effect
How it was run: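 ERR cells, 2,000/well; 6 h settle at 37 C/5% CO2; compound pin transfer (DMSO); 17.5 h at 37 C; CellTiter-Fluor, 30 min, fluorescence read.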

[2] = qHTS assay to identify small molecule antagonists of the estrogen related receptor (ERR) signaling pathway (AID 1224819; also: nearly all actives have a fitted effect of over 50% in size; also: potency is read from the fitted curve at half-maximal effect)
How it was run: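 qHTS in ERR cells, 2,000/well, 1536 format. Cpd (DMSO) added after 6 h settle, 18 h 37 C. One-Glo luminescence, 30 min RT.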

[3] = qHTS assay to identify small molecule agonists of the estrogen related receptor (ERR) signaling pathway (AID 1224820); also: potency is read from the fitted curve at half-maximal effect
How it was run: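 An ERR cell line provided by NTP was seeded at 2,000 cells per well and allowed to settle for 6 h before compounds in DMSO were added. After 18 h at 37 C, luciferase activity was measured by One-Glo luminescence.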

[4] = system: estrogen-related receptor alpha (ERRalpha) with PGC-1alpha coactivator, human; experiment: qHTS assay to identify small molecule antagonists of the estrogen related receptor signaling pathway with the pleiotropic PPARgamma coactivator (PGC) (AID 1224821; calls by dose curve; also: nearly all actives have a fitted effect of over 50% in size; also: potency is read from the fitted curve at half-maximal effect)
How it was run: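 A PGC/ERR cell line supplied by NTP is seeded, allowed 6 h at 37 C, and treated with test compounds in DMSO for 18 h. Signal is then measured as luciferase luminescence using One-Glo.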

[5] = qHTS assay to identify small molecule antagonists of the estrogen related receptor signaling pathway with the pleiotropic PPARgamma coactivator (PGC) cell viability counter screen (AID 1224822; also: potency is read from the fitted curve at half-maximal effect;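 also: viability read after 17.5 h compound exposure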)
How it was run: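 Multiplexed viability counter screen run in PGC/ERR cells treated with compounds for 17.5 h at 37 C; live-cell protease signal measured by CellTiter-Fluor fluorescence.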

[6] = qHTS assay to identify small molecule agonists of the estrogen related receptor signaling pathway with the pleiotropic PPARgamma coactivator (PGC) (AID 1224823)
How it was run: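 Compounds dissolved in DMSO are added by pin tool to PGC/ERR cells that have settled for 6 h, and incubation continues 18 h at 37 C. Reporter output is measured as One-Glo luminescence.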

SMILES	Potency [1]	Potency [2]	Potency [3]	Potency [4]	Potency [5]	Potency [6]
O=c1cc(-c2ccccc2)oc2c(O)c(O)ccc12	inactive	inactive	inactive	inactive	inactive	inactive
CNc1cc(NS(=O)(=O)c2ccc(N)cc2)nc(NC)n1	inactive	inactive	inactive	inactive	inactive	inactive
O=c1cc(O)cc(/C=C/c2ccc(O)c(O)c2)o1	inactive	inactive	inactive	inactive	inactive	inactive
N[C@H](CO)C(=O)O	inactive	inactive	inactive	inactive	inactive	inactive
N#CC(C#N)=C(N)/C(C#N)=C/c1ccc(O)cc1	inactive	inactive	inactive	inactive	inactive	inactive
O=C(N[C@@H](Cc1ccccc1)C(=O)CCl)OCc1ccccc1	19.6 µM (active)	21.1 µM (active)	inactive	16.8 µM (active)	16.8 µM (active)	inactive
COc1ccccc1CN[C@@H]1CCCN[C@@H]1c1ccccc1	inactive	inactive	inactive	inactive	inactive	inactive
OCC1O[C@H](O)C(Cl)C(O)C1O (stereo not given in full)	inactive	inactive	inactive	inactive	inactive	inactive
NCCCC(=O)O	inactive	inactive	inactive	inactive	inactive	inactive
CC(=O)NNC(=O)N1Cc2ccccc2Oc2ccc(Cl)cc21	inactive	inactive	inactive	inactive	inactive	inactive
O=C1NC(=O)/C(=C/c2ccc(-c3ccc(F)cc3O)o2)S1	inactive	inactive	inactive	inactive	inactive	inactive
CC1=C(C(=O)O)N2C(=O)[C@@H](NC(=O)C(N)c3ccccc3)[C@H]2SC1 (stereo not given in full)	inactive	inactive	inactive	inactive	inactive	inactive
Cc1cc2c(cc1Cl)N(C(=O)Nc1ccnc3ccccc13)CC2	inactive	inactive	inactive	inactive	inactive	inactive
O=S(=O)(c1cccc2c(Cl)cccc12)N1CCCNCC1	inactive	inactive	inactive	inactive	inactive	inactive
NS(=O)(=O)c1ccc(-n2nc(C(F)(F)F)cc2-c2ccc(Cl)cc2)cc1	inactive	inactive	inactive	inactive	inactive	inactive
O=C1CCC(c2ccc(-n3ccnc3)cc2)=NN1	inactive	inactive	inactive	inactive	inactive	inactive
Brc1cc2c(cc1[C@H]1Nc3ccccc3[C@H]3C=CC[C@H]31)OCO2	inactive	inactive	inactive	inactive	inactive	inactive
COc1ccccc1N1CCN(CCCCN2C(=O)c3ccccc3C2=O)CC1	inactive	inactive	inactive	inactive	inactive	inactive
O=c1[nH]c2cc(Cl)ccc2c(O)c1-c1ccc(Oc2ccccc2)cc1	inactive	inactive	inactive	inactive	inactive	inactive
O=C(O)c1cc(=O)c2ccccc2[nH]1	inactive	inactive	inactive	inactive	inactive	inactive
NC(N)=NCCCCN=C(N)N	inactive	inactive	inactive	inactive	inactive	inactive
CC(N)(Cc1ccc(O)cc1)C(=O)O (stereo not given)	inactive	inactive	inactive	inactive	inactive	inactive
N=C(N)SCCc1cnc[nH]1	inactive	inactive	inactive	inactive	inactive	inactive
O=c1c(O)c(-c2cc(O)c(O)c(O)c2)oc2cc(O)cc(O)c12	inactive	inactive	inactive	inactive	inactive	inactive
CCCCCCCCCCCCCCCC(=O)OC(CC(=O)O)C[N+](C)(C)C (stereo not given)	inactive	inactive	inactive	inactive	inactive	inactive
CC[C@H](C)C(=O)O[C@H]1CCC=C2C=C[C@H](C)[C@H](CC[C@@H]3C[C@@H](O)CC(=O)O3)[C@H]21	inactive	inactive	3.48 µM (active)	inactive	inactive	inactive
O=[N+]([O-])c1ccc(CSc2ncnc3c2ncn3[C@@H]2O[C@H](CO)C(O)[C@H]2O)cc1 (stereo not given in full)	inactive	inactive	inactive	inactive	inactive	inactive
O=C(O)c1cc(=O)c2c(Cl)cc(Cl)cc2[nH]1	inactive	inactive	inactive	inactive	inactive	inactive
NC[C@@H]1O[C@H](c2ccccc2)Cc2c1ccc(O)c2O	inactive	inactive	inactive	inactive	inactive	inactive
CC(N)(C(=O)O)c1ccc(C(=O)O)cc1 (stereo not given)	inactive	inactive	inactive	inactive	inactive	inactive
